Experimental data from PubChem BioAssay AID1159580 (chemical genetic matrix, 2015).
Hit rate of the full screen: of about 5,500 compounds, about 2,000 (36%) were called active. Roughly 18% stayed inconclusive and do not appear here. No stated cut-off is given here; in the data, active means normalized growth mostly below about 0.91 (no sharp cut-off); inconclusive means no clear call, values can overlap the other calls; inactive means mostly above about 0.92. This is one part of the list.

Assay: chemical genetic growth profiling, strain panel (AID 1159580);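 further: tested at 20 µM; growth read once vehicle control cultures reached saturation at 30 °C; 1 = growth at the plate median or of vehicle wells; lower values mean less growth of the strain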
Conditions: growth OD
[1] = S. cerevisiae deletion strains, locus YAL013W, strain DEP1, hits give low values
[2] = S. cerevisiae deletion strains, locus YBR229C, strain ROT2, hits give low values
[3] = S. cerevisiae deletion strains, locus YDL101C, strain DUN1, hits give low values
[4] = S. cerevisiae deletion strains, locus YDR150W, strain NUM1, hits give low values
[5] = S. cerevisiae deletion strains, locus YEL061C, strain CIN8, hits give low values
[6] = S. cerevisiae deletion strains, locus YGR078C, strain PAC10, hits give low values
[7] = S. cerevisiae deletion strains, locus YHR030C, strain SLT2, hits give low values
[8] = S. cerevisiae deletion strains, locus YHR087W, strain rtc3, hits give low values
[9] = S. cerevisiae deletion strains, locus YJL187C, strain SWE1, hits give low values
[10] = S. cerevisiae deletion strains, locus YJR043C, strain POL32, hits give low values
[11] = S. cerevisiae deletion strains, locus YJR075W, strain HOC1, hits give low values
[12] = S. cerevisiae deletion strains, locus YKL190W, strain CNB1, hits give low values
[13] = S. cerevisiae deletion strains, locus YLR039C, strain RIC1, hits give low values
[14] = S. cerevisiae deletion strains, locus YLR058C, strain SHM2 (second series), hits give low values
[15] = S. cerevisiae deletion strains, locus YLR085C, strain ARP6, hits give low values
[16] = S. cerevisiae deletion strains, locus YLR262C, strain YPT6, hits give low values
[17] = S. cerevisiae deletion strains, locus YML094W, strain GIM5, hits give low values
[18] = S. cerevisiae deletion strains, locus YMR219W, strain ESC1, hits give low values
[19] = S. cerevisiae deletion strains, locus YMR263W, strain SAP30, hits give low values
[20] = S. cerevisiae deletion strains, locus YNL153C, strain GIM3, hits give low values
[21] = S. cerevisiae deletion strains, locus YNL298W, strain CLA4 (second series), hits give low values
[22] = S. cerevisiae deletion strains, locus YNL322C, strain KRE1, hits give low values
[23] = S. cerevisiae deletion strains, locus YNR030W, strain Alg12, hits give low values
[24] = S. cerevisiae deletion strains, locus YOL006C, strain TOP1, hits give low values
[25] = S. cerevisiae deletion strains, locus YPL055C, strain LGE1, hits give low values
[26] = S. cerevisiae deletion strains, locus YPL241C, strain CIN2, hits give low values
[27] = S. cerevisiae deletion strains, locus YPR135W, strain CTF4, hits give low values
[28] = S. cerevisiae strains, strain wild type, hits give low values
[29] = S. cerevisiae deletion strains, locus YCL061C, strain MRC1, hits give low values

Measured: normalized growth

CSc1ncc(C#N)c2nc(-c3ccc(N(C)C)cc3)nn12
inactive: [1] 1.01 | [2] 0.991 | [3] 0.974 | [4] 0.966 | [5] 1 | [6] 0.983 | S. cerevisiae deletion strains, locus YGR229C, strain SMI1, hits give low values 1 | [7] 1 | [8] 1.05 | [9] 1.01 | [10] 0.975 | [11] 0.994 | [12] 1.01 | [13] 1.08 | [14] 1.02 | [15] 1.02 | [16] 1.09 | [17] 1.05 | [18] 1.01 | [19] 1.01 | [20] 0.985 | [21] 1.04 | [22] 1 | [23] 1.03 | [24] 1.04 | [25] 1.01 | [26] 1.01 | [27] 0.968 | [28] 1

O=S(=O)(Oc1ccc(OCc2ccccc2)cc1)c1cc(Cl)cc(Cl)c1
inactive: [1] 1.01 | [2] 1.01 | [29] 1.01 | [3] 0.987 | [4] 1 | [5] 0.959 | [6] 1 | [7] 0.881 | [8] 0.983 | [9] 1 | [10] 1.01 | [11] 1.01 | [13] 1.01 | [14] 1.01 | [15] 0.943 | [16] 0.985 | [17] 0.966 | [18] 0.993 | [19] 1.01 | [20] 0.998 | [21] 1.01 | [22] 1 | [23] 0.998 | [24] 0.779 | [25] 0.969 | [26] 1 | [27] 0.988 | [28] 1

OC(COc1ccc(F)cc1)(c1ccc(Cl)cc1)c1ccc(Cl)cc1
inactive: S. cerevisiae deletion strains, locus YAR019C, strain CDC15, hits give low values 0.991 | S. cerevisiae deletion strains, locus YBL105C, strain PKC1, hits give low values 0.985 | S. cerevisiae deletion strains, locus YBR135W, strain CKS1, hits give low values 0.984 | S. cerevisiae deletion strains, locus YBR136W, strain MEC1, hits give low values 1 | S. cerevisiae deletion strains, locus YBR160W, strain CDC28, hits give low values 0.982 | S. cerevisiae deletion strains, locus YDL017W, strain CDC7, hits give low values 0.988 | S. cerevisiae deletion strains, locus YDL028C, strain MPS1, hits give low values 0.985 | [3] 0.974 | S. cerevisiae deletion strains, locus YDL108W, strain KIN28, hits give low values 0.978 | S. cerevisiae deletion strains, locus YDL132W, strain cdc53, hits give low values 0.987 | S. cerevisiae deletion strains, locus YDL214C, strain PRR2, hits give low values 0.985 | S. cerevisiae deletion strains, locus YDR052C, strain DBF4, hits give low values 0.989 | S. cerevisiae deletion strains, locus YDR054C, strain cdc34, hits give low values 0.993 | S. cerevisiae deletion strains, locus YDR226W, strain ADK1, hits give low values 0.983 | S. cerevisiae deletion strains, locus YDR477W, strain SNF1, hits give low values 0.996 | S. cerevisiae deletion strains, locus YER123W, strain YCK3, hits give low values 0.96 | S. cerevisiae deletion strains, locus YER133W, strain GLC7, hits give low values 0.987 | S. cerevisiae deletion strains, locus YFL009W, strain cdc4, hits give low values 0.993 | S. cerevisiae deletion strains, locus YFL029C, strain CAK1, hits give low values 0.988 | S. cerevisiae deletion strains, locus YFR003C, strain YPI1, hits give low values 0.989 | S. cerevisiae deletion strains, locus YFR019W, strain FAB1, hits give low values 1 | S. cerevisiae deletion strains, locus YFR028C, strain CDC14, hits give low values 0.986 | S. cerevisiae deletion strains, locus YGR040W, strain KSS1, hits give low values 0.981 | S. cerevisiae deletion strains, locus YGR052W, strain FMP48, hits give low values 1.08 | S. cerevisiae deletion strains, locus YGR092W, strain DBF2, hits give low values 0.962 | [7] 1.07 | S. cerevisiae deletion strains, locus YHR079C, strain IRE1, hits give low values 1.08 | S. cerevisiae deletion strains, locus YHR082C, strain KSP1, hits give low values 1.07 | S. cerevisiae deletion strains, locus YHR205W, strain SCH9, hits give low values 0.964 | S. cerevisiae deletion strains, locus YIL147C, strain SLN1, hits give low values 0.98 | S. cerevisiae deletion strains, locus YJL095W, strain BCK1, hits give low values 1.08 | S. cerevisiae deletion strains, locus YJL128C, strain PBS2, hits give low values 0.939 | S. cerevisiae deletion strains, locus YJL157C, strain FAR1, hits give low values 0.988 | S. cerevisiae deletion strains, locus YJR016C, strain ILV3, hits give low values 0.984 | S. cerevisiae deletion strains, locus YJR066W, strain TOR1 (second series), hits give low values 0.971 | S. cerevisiae deletion strains, locus YJR066W, strain TOR1, hits give low values 1.12 | S. cerevisiae deletion strains, locus YKL048C, strain ELM1, hits give low values 0.984 | S. cerevisiae deletion strains, locus YKL067W, strain YNK1, hits give low values 0.988 | S. cerevisiae deletion strains, locus YKL101W, strain HSL1, hits give low values 0.98 | S. cerevisiae deletion strains, locus YKL193C, strain SDS22, hits give low values 0.991 | S. cerevisiae deletion strains, locus YKL203C, strain TOR2, hits give low values 1.08 | S. cerevisiae deletion strains, locus YLR113W, strain HOG1, hits give low values 0.957 | S. cerevisiae deletion strains, locus YLR133W, strain CKI1, hits give low values 0.989 | S. cerevisiae deletion strains, locus YLR403W, strain SFP1, hits give low values 1 | S. cerevisiae deletion strains, locus YML070W, strain DAK1, hits give low values 0.99 | S. cerevisiae deletion strains, locus YMR001C, strain CDC5, hits give low values 0.984 | S. cerevisiae deletion strains, locus YMR205C, strain PFK2 (second series), hits give low values 0.995 | S. cerevisiae deletion strains, locus YMR277W, strain FCP1, hits give low values 0.992 | S. cerevisiae deletion strains, locus YNL006W, strain LST8, hits give low values 0.998 | S. cerevisiae deletion strains, locus YNL020C, strain ARK1, hits give low values 0.988 | S. cerevisiae deletion strains, locus YNL161W, strain CBK1, hits give low values 0.988 | S. cerevisiae deletion strains, locus YNL183C, strain NPR1, hits give low values 1.09 | S. cerevisiae deletion strains, locus YNL207W, strain RIO2, hits give low values 0.997 | S. cerevisiae deletion strains, locus YNL222W, strain SSU72, hits give low values 0.991 | S. cerevisiae deletion strains, locus YNL307C, strain MCK1 (second series), hits give low values 0.981 | S. cerevisiae deletion strains, locus YOL078W, strain AVO1, hits give low values 0.994 | S. cerevisiae deletion strains, locus YOL136C, strain PFK27, hits give low values 0.966 | S. cerevisiae deletion strains, locus YOR061W, strain CKA2, hits give low values 0.988 | S. cerevisiae deletion strains, locus YOR119C, strain RIO1, hits give low values 1.02 | S. cerevisiae deletion strains, locus YOR231W, strain MKK1, hits give low values 1.06 | S. cerevisiae deletion strains, locus YOR329C, strain SCD5, hits give low values 0.984 | S. cerevisiae deletion strains, locus YPL031C, strain PHO85, hits give low values 0.981 | S. cerevisiae deletion strains, locus YPL153C, strain RAD53, hits give low values 0.984 | S. cerevisiae deletion strains, locus YPL204W, strain HRR25, hits give low values 0.986 | S. cerevisiae deletion strains, locus YPL209C, strain IPL1, hits give low values 0.992 | S. cerevisiae deletion strains, locus YPL256C, strain CLN2, hits give low values 1.07 | S. cerevisiae deletion strains, locus YPR025C, strain CCL1, hits give low values 0.992 | S. cerevisiae deletion strains, locus YPR106W, strain ISR1, hits give low values 0.983 | S. cerevisiae deletion strains, locus YPR111W, strain DBF20, hits give low values 0.984 | S. cerevisiae deletion strains, strain NNK1, hits give low values 0.992 | S. cerevisiae deletion strains, strain TSCII, hits give low values 0.991

Fc1cc(F)cc(COc2cc(Cl)cc(Cl)c2)c1
inactive: [1] 1 | [2] 0.987 | [29] 0.96 | [3] 1.01 | S. cerevisiae deletion strains, locus YDL134C, strain PPH21, hits give low values 0.992 | [4] 0.885 | [5] 1.01 | [6] 0.96 | [8] 0.959 | [9] 0.968 | [10] 0.985 | [11] 0.913 | [12] 0.967 | [13] 1.01 | [14] 0.972 | [15] 0.822 | [16] 0.943 | [17] 1.01 | [18] 0.984 | [19] 0.97 | S. cerevisiae deletion strains, locus YMR307W, strain GAS1, hits give low values 0.739 | [20] 1 | [21] 0.919 | [22] 0.987 | [23] 0.928 | [24] 0.8 | [25] 0.922 | [27] 0.886 | [28] 0.96
active: [7] 0.522 | [26] 0.832
